Data: PubChem BioAssay (NCI)
This is part of a sample that, as a whole, favours compounds with a hit. Of some 79,000 tested, about 15% had one in any assay. Rule as the data show it: active = growth inhibition above about 70%; inactive = the rest.

Experiments:
[1] = NCI Yeast Anticancer Drug Screen. Data for the rad50 strain (AID 155);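 also: 0% = growth of vehicle-only cultures of the same strain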; conditions: S. cerevisiae rad50 strain growth inhibition; at 50.0 µM; active compounds read high
Outline: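 Relative growth inhibition (compound vs vehicle) was measured in yeast with a defined repair-gene alteration.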

[2] = NCI Yeast Anticancer Drug Screen. Data for the mec2-1 strain (AID 157); conditions: S. cerevisiae mec2-1 strain, at 50.0 µM, active compounds read high
Outline: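 Mutant yeast (mec2-1) grown with compound; growth inhibition relative to vehicle control reported.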

[3] = NCI Yeast Anticancer Drug Screen. Data for the sgs1 mgt1 strain (AID 161);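 also: 0% = growth of cultures given vehicle only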; conditions: S. cerevisiae sgs1 mgt1 strain, at 50.0 µM, active compounds read high
Outline: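 Yeast cells carrying a defined DNA-repair defect were exposed to test compounds. Growth inhibition was measured relative to vehicle-treated controls.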

[4] = NCI Yeast Anticancer Drug Screen. Data for the cln2 rad14 strain (AID 165);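 also: 0% = growth equal to vehicle treated cultures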; conditions: S. cerevisiae cln2 rad14 strain, at 50.0 µM, active compounds read high
Outline: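 Readout is yeast growth inhibition versus vehicle-treated controls, using a strain with cln2 and rad14 alterations exposed to compound.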

[5] = NCI Yeast Anticancer Drug Screen. Data for the bub3 strain (AID 167); conditions: S. cerevisiae bub3 mutant strain, at 50.0 µM, active compounds read high
Outline: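 Screening used yeast with an engineered genetic alteration affecting cell cycle control. Compound-exposed cultures were compared with vehicle cultures, and reduced growth was taken as inhibition.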

[6] = NCI Yeast Anticancer Drug Screen. Data for the mlh1 rad18 strain (AID 175); conditions: S. cerevisiae mlh1 rad18 strain growth inhibition; at 50.0 µM; active compounds read high
Outline: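 Genetically defined yeast (DNA repair-deficient) exposed to compounds; growth inhibition determined relative to vehicle.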

Measured: growth inhibition

CCCCCCC(O)Cc1ccccc1 (stereo unspecified)
inactive: [1] 5.95% | [2] 5.1% | [3] -5.5% | [4] -12.3% | [5] -24.9% | [6] 1.2%

CCOC(=O)C1Oc2ccccc2OC1C (stereo unspecified)
inactive: [1] 24.5% | [2] -15.7% | [3] 9.45% | [4] 12.9% | [5] 16.3% | [6] 3.85%

OCC(O)C(O)C(O)C(O)CN=Cc1ccccc1O (stereo unspecified)
inactive: [1] -19.8% | [2] 7.9% | [3] -10.7% | [4] 2.8% | [5] -19.6% | [6] -4.45%

Nc1cc(C(F)(F)F)cc(C(F)(F)F)c1
inactive: [1] -6.2% | [2] 1.6% | [3] -0.85% | [4] 16.6% | [5] -1.4% | [6] -10.4%

CCOC(=O)c1ccc(CSc2ccccc2C(=O)OCC)cc1
inactive: [1] -10.3% | [2] -13.1% | [3] 9.95% | [4] -60.1% | [5] -17.1% | [6] -43.2%

COc1ccc(CCN2C(=O)C(=O)N(c3ccc(Cl)c(Cl)c3)C2=O)cc1OC
inactive: [1] 3.05% | [2] -0.25% | [3] 11.5% | [4] 14.3% | [5] -4.35% | [6] 13%

O=C(O)COc1ccc([N+](=O)[O-])cc1/C=C1/SC(=S)N(c2ccccc2)C1=O
inactive: [1] 14.7% | [2] 10.3% | [3] 18.9% | [4] 2.5% | [5] -1.6% | [6] 11.2%

COC(=O)c1cccnc1C#N
inactive: [1] 2.2% | [2] -0.95% | [3] 2.9% | [4] -5.95% | [5] 0.55% | [6] 0.4%

O=C1C(N=Nc2ccc([N+](=O)[O-])cc2)Sc2nc3ccccc3n21 (stereo unspecified)
inactive: [1] 25.8% | [2] -39.9% | [3] 7.6% | [4] -14.5% | [5] -2.2% | [6] 12.2%

Cc1cc(C)c(NS(=O)c2cccc(C(F)(F)F)c2)c(C)c1 (stereo unspecified)
inactive: [1] -47.1% | [2] -26.5% | [3] -61% | [4] -9.75% | [5] -31.4% | [6] -43%

O=C(Nc1cc2cc([N+](=O)[O-])ccc2oc1=O)c1cccs1
inactive: [1] -12.2% | [2] -30.7% | [3] -6.8% | [4] 4.85% | [5] -40.2% | [6] -15.6%

CN1CCN(C2CCCc3ccccc3C2O)CC1 (stereo unspecified)
inactive: [1] -0.75% | [2] 13.6% | [3] -15.7% | [4] -25.1% | [5] 1.3% | [6] 0.2%

CC(C)CC(NC(=O)c1ccccc1C(=O)O)C(N)=O (stereo unspecified)
inactive: [1] -6.7% | [2] 3.5% | [3] 6.65% | [4] -0.15% | [5] 6.2% | [6] -19%

CCCCCCCCNC=O
inactive: [1] 26.1% | [2] 11.1% | [3] 9.45% | [4] 1.1% | [5] 13.1% | [6] 20.8%

COc1cc2nc3n(c(=O)c2cc1OC)CCCCC3
inactive: [1] 10.4% | [2] 14.6% | [3] 3.75% | [4] -13.2% | [5] 28% | [6] -19.8%

CC(=O)CC(=O)NCCNC(=O)CC(C)=O
inactive: [1] -4.55% | [2] -11.6% | [3] 10.3% | [4] 6.4% | [5] -4.55% | [6] 8.85%

CCCCC(O)(CC)CC
inactive: [1] 3.3% | [2] -23.9% | [3] -3.6% | [4] 5.5% | [5] -16.4% | [6] 15.2%

CCCc1nc2ccc(C)cc2[nH]1
inactive: [1] 8.4% | [2] -9% | [3] -18.2% | [4] -11.3% | [5] -1.5% | [6] 7.9%

CC(C)CCN(CCCNc1c2c(nc3ccc(Cl)cc13)CCCC2)CCC(C)C
inactive: [1] -1.65% | [2] -9.4% | [3] -7.55% | [4] -34.4% | [5] -1.25% | [6] 4.95%

CCN(CC)CCCNc1ccc2nnn3c4ccc(O)cc4c(=O)c1c23
inactive: [1] -15.6% | [2] -7.9% | [3] -7.35% | [4] 25.3% | [5] -6.5% | [6] 6.65%

O=C(/C=C/c1ccc(OCC(=O)N2CCN(c3ccccc3)CC2)cc1)c1ccc(Cl)cc1
inactive: [1] 13.6% | [2] 13.9% | [3] -5.8% | [4] 0.55% | [5] 2.7% | [6] -4.45%

N#CC1C[C@@H]2CC3(CCC2CN1C(=O)c1ccccc1)OCCO3 (stereo partly specified)
inactive: [1] 8.25% | [2] -9.6% | [3] -12.1% | [4] -24.6% | [5] 0.9% | [6] -14%

O=C(Nc1ccc2[nH]c3c(-c4ccccc4)nccc3c2c1)c1ccccc1[N+](=O)[O-]
inactive: [1] 15.8% | [2] -21.2% | [3] -5.3% | [4] 6.65% | [5] -2.75% | [6] 5.35%

CNC(=O)OCc1c(COC(=O)NC)c(C)n(-c2ccc3c(c2)OCO3)c1C
inactive: [1] -3.2% | [2] -6.95% | [3] 19.2% | [4] -0.45% | [5] 1.35% | [6] -40.3%

O=C(O)C1C2OC3C(OC(=O)C31)C2Cl (stereo unspecified)
inactive: [1] -4.5% | [2] 6% | [3] 9.85% | [4] -14.3% | [5] -6.5% | [6] -12.3%

C=C(Cl)C(=C)CCC(Cl)C(C)(C)Cl (stereo unspecified)
inactive: [1] 12.6% | [2] 9.4% | [3] -13.7% | [4] 2.5% | [5] -16.8% | [6] -8.4%

Cc1ccc(S(=O)(=O)OC2C3C4CCC5C3SC3C5C4C23)cc1 (stereo unspecified)
inactive: [1] -5.3% | [2] -21.1% | [3] -3.65% | [4] 5.8% | [5] 6.6% | [6] 1.1%

CCC(c1ccc(OCC(=O)N2CC2)cc1)C(CC)c1ccc(OCC(=O)N2CC2)cc1 (stereo unspecified)
inactive: [1] 11.8% | [2] 10.3% | [3] 13.5% | [4] 17.8% | [5] -0.35% | [6] 1.75%

CC(C)(C)OC(=O)CNC(=O)C(CSC(c1ccccc1)c1ccccc1)NC(=O)CNC(=O)C(CCCCNC(=O)OCc1ccccc1)NC(=O)CNC(=O)C(CSC(c1ccccc1)(c1ccccc1)c1ccccc1)NC(=O)OCc1ccccc1 (stereo unspecified)
inactive: [1] 34.8% | [2] 14.7% | [3] 8.5% | [4] 3.8% | [5] 19.3% | [6] -4.2%

O=C(O)C(c1cccs1)C1(O)CCCCC1 (stereo unspecified)
inactive: [1] -0.75% | [2] -7.2% | [3] -2.25% | [4] -1.65% | [5] -2.5% | [6] -5.3%

NC(=O)c1nnn2c1nc(N)c1cc(Cl)ccc12
inactive: [1] -28.4% | [2] -26.6% | [3] -9.55% | [4] -18.4% | [5] -27.6% | [6] -22.6%

CCOC(=O)Nc1ccc(F)c(C(F)(F)F)c1
inactive: [1] -8.05% | [2] 4.45% | [3] 8.6% | [4] -52.3% | [5] 11.6% | [6] -4.25%

CCOC(=O)c1ccc(NC(=O)Sc2ccccc2C)cc1
inactive: [1] 5.55% | [2] 12.9% | [3] 11.3% | [4] 7.5% | [5] 28% | [6] 13.6%

CC/C(Cl)=N\OC(=O)Nc1ccc(F)cc1F
inactive: [1] 2.2% | [2] -12.1% | [3] -4.05% | [4] 7.05% | [5] -6.45% | [6] -26.4%

CCCOc1ccc(C2=C(c3ccccc3)C(=O)C(c3ccccc3)=C2c2ccccc2)cc1
inactive: [1] 34.2% | [2] 15.6% | [3] 20.6% | [4] 20.2% | [5] 2.25% | [6] 20.6%

O=c1[nH]cccc1O
inactive: [1] 5.2% | [2] 5.5% | [3] -17% | [4] 10.4% | [5] -8.8% | [6] 7.25%

O=c1[nH]cnc2c(C3OC(CO)C(O)C3O)[nH]nc12 (stereo unspecified)
inactive: [1] -5.2% | [2] -34.7% | [3] -15.8% | [4] 3.3% | [5] -16.8% | [6] -0.45%

CCCCCOC(c1cc2c(cc1Br)OCO2)C(C)Br (stereo unspecified)
inactive: [1] 8.9% | [2] 22.1% | [3] 10.8% | [4] 19.4% | [5] 22.8% | [6] 13.5%

CCCCOC(=O)C1CC2CC1C1OC21 (stereo unspecified)
inactive: [1] -67.6% | [2] -63.3% | [3] -23.7% | [4] -0.3% | [5] -51.9% | [6] -33.5%

C/C(C=C1C(=O)NC(=S)NC1=O)=C\c1ccccc1
inactive: [1] 13.5% | [2] -2.55% | [3] 8.35% | [4] -4.55% | [5] -8.5% | [6] 14.1%

C=C(C)Cn1cnc2c1c(=O)n(C)c(=O)n2C
inactive: [1] -0.15% | [2] -9.6% | [3] -14.4% | [4] -37.6% | [5] -14.1% | [6] -5.6%
